A short description of experiment [1]: GPR55 agonists via beta-arrestin recruitment, primary screen, imaging, U2OS cells, beta-arrestin-GFP redistribution (AID 1961).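 Further: U2OS osteosarcoma cells stably expressing GPR55 and beta-arrestin-GFP.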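 On activation: plate controls were DMSO negative control for no effect and LPI positive control for full effect.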 Conditions: measured here: cytotoxicity, cells analyzed, at 10 µM. For orientation: Activated receptors often draw arrestin, which recruitment assays turn into a signal.
The target in experiment [2] is G-protein coupled receptor 55 (Homo sapiens) (UniProt Q9Y2T6). The description is as above. To be noted: at 10 µM, stronger effect = higher value.

The campaign covered roughly 290,000 compounds. About 140 (0.048%) were called active.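 How the source made its calls: active means activation above 40% with more than 50 cells counted in the well; inconclusive means wells holding fewer than 50 cells, flagged as toxic or sparse; inactive means the rest.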 For the sample, actives were picked, then their nearest neighbours and some compounds at random.

For 42 compounds, cell count and activation results are on record in PubChem BioAssay AID1961 (Sanford-Burnham Center for Chemical Genomics, 2009).

G-protein coupled receptor 55 (Homo sapiens), sequence (Q9Y2T6 whole entry, looked up): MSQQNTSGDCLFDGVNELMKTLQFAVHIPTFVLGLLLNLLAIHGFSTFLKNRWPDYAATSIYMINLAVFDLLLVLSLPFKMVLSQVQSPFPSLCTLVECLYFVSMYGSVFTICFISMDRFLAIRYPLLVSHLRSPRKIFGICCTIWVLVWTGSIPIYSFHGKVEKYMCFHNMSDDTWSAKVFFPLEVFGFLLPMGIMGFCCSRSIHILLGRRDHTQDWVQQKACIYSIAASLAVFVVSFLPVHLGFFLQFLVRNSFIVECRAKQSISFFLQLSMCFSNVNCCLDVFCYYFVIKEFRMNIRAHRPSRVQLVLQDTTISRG

In experiment [1], `CSc1ccccc1OCc1cc(C(=O)N2CCc3sccc3C2)no1` came in with a cell count of 327 cells. In addition, the activation in experiment [2] is -0.2% (inactive).

For `COc1ccc2cc(CCNC(=O)C3CCCC3)c(=O)[nH]c2c1`, the cell count in experiment [1] was found to be 307 cells. Moreover, the activation in experiment [2] was -0.1% (inactive).

`CN(C)c1ccc(/C=N/NC(=O)C2CC2c2ccccc2)cc1` (centres undefined) returned a cell count in experiment [1] of 339 cells. For the same compound, in experiment [2], the activation was -0.2% (inactive).

In the case of `O=C(O)c1cccc(CSc2ncn[nH]2)c1`, the cell count in experiment [1] was 346 cells. Further, in experiment [2], the activation is 0.4% (inactive).

Regarding `CC1=NNC(=O)/C1=C\c1cn(-c2ccccc2)nc1-c1ccc(F)cc1`, in experiment [1], the cell count worked out at 406 cells. Besides, the activation in experiment [2] is 2.4% (inactive).

For `CC(C)OCC(O)Cn1c(N2CCCC2)nc2c1c(=O)[nH]c(=O)n2C` (centres undefined), the cell count in experiment [1] turned out to be 350 cells. Moreover, the activation in experiment [2] was -0.2% (inactive).

For the compound `Cc1ccc(NC(=S)Nc2ccc(S(=O)(=O)Nc3ncccn3)cc2)c(C)c1`, the cell count in experiment [1] is 327 cells. Moreover, the activation in experiment [2] was -0.2% (inactive).

For `COc1ccc(CNc2nc(-c3cccnc3)nn2S(C)(=O)=O)cc1`, the cell count in experiment [1] is 258 cells. In experiment [2], the activation was 1.3% (inactive).

For `CCCCCCCCCCOC(=O)Cn1c(COc2cccc(C)c2)[n+](C)c2ccccc21`, the cell count in experiment [1] was 401 cells. Further, the activation in experiment [2] is 31.3% (inactive).

The compound `Cc1cc(=O)[nH]c(SCC(=O)N2CCCCCC2)n1` gave a cell count in experiment [1] of 340 cells. The activation in experiment [2] is 0% (inactive).

In the case of `CCOc1ccccc1CNC(=O)CCc1cn(CC)c2ccccc12`, the cell count in experiment [1] worked out at 381 cells. In addition, in experiment [2], the activation is 0.3% (inactive).

In experiment [1], `O=C(CSc1nnc(-c2ccc(F)cc2)o1)NC1CCCC1` had a cell count of 360 cells. The activation in experiment [2] was -0.1% (inactive).

The compound `CCN(CC)S(=O)(=O)c1ccc(N2CCOCC2)c(NCC(=O)Nc2ccc(F)cc2)c1` showed a cell count in experiment [1] of 259 cells. The activation in experiment [2] is -0.1% (inactive).

Take `CCOc1ccc(C=NCC(O)c2ccccc2)cc1` (centres undefined): the cell count in experiment [1] turned out to be 365 cells. In addition, the activation in experiment [2] is -0.1% (inactive).

Take `Cn1c(=O)c(=O)n(C)c2cc(S(=O)(=O)N3CCN(c4ccccc4F)CC3)ccc21`: in experiment [1], the cell count worked out at 328 cells. In addition, the activation in experiment [2] is -0.1% (inactive).

For `O=C(Cc1ccccc1)Nc1ccc(NC(=O)c2ccco2)cc1`, the cell count in experiment [1] came to 367 cells. In experiment [2], the activation was 0.2% (inactive).

`Cc1cccc(NS(=O)(=O)c2cc([N+](=O)[O-])ccc2C)n1` showed a cell count in experiment [1] of 419 cells. Moreover, the activation in experiment [2] is -0.1% (inactive).

Compound `CCN(CC)C(=O)CSc1nnc(-c2ccccc2)n1-c1ccccc1` showed a cell count in experiment [1] of 281 cells. Further, in experiment [2], the activation was 0.2% (inactive).

Take `CC1=NNC(=O)/C1=C\c1cn(-c2ccccc2)nc1-c1ccccc1`: in experiment [1], the cell count was determined as 396 cells. Moreover, the activation in experiment [2] is 68.5% (active).

Regarding `O=C(C1CCCN(S(=O)(=O)c2cccc3nsnc23)C1)N1CCCCCC1` (centres undefined), in experiment [1], the cell count came to 250 cells. For the same compound, the activation in experiment [2] is 0.1% (inactive).

On to `COc1ccc(NC(=O)Cn2c(CCC(=O)O)ccc2-c2ccccc2)cc1`, for which the cell count in experiment [1] amounted to 413 cells. Moreover, the activation in experiment [2] was 0.2% (inactive).

In the case of `CCn1nc(C)c(CN2CCC(C(=O)Nc3cccc(-c4cccc(Cl)c4)c3)CC2)c1C`, the cell count in experiment [1] came to 372 cells. For the same compound, the activation in experiment [2] is 0% (inactive).

In turn, `Cc1ccc(CNC(=O)CCS(=O)(=O)c2ccc3c(c2)NC(=O)CO3)cc1` showed a cell count in experiment [1] of 376 cells. For the same compound, the activation in experiment [2] was -0.2% (inactive).

Consider `CCCCc1ccc(C2C(C#N)=C(N)SC(N)=C2C#N)s1`, for which the cell count in experiment [1] stood at 340 cells. The activation in experiment [2] was 0.2% (inactive).

In experiment [1], `COc1cc2c3nnc(-c4ccc(F)cc4)c-3cn(Cc3ccc(F)cc3)c2cc1OC` came in with a cell count of 348 cells. In addition, in experiment [2], the activation is 16.9% (inactive).

With `Cc1nnnn1/C(=C\c1ccccc1)C(=O)OCC(=O)N(C)C1CCS(=O)(=O)C1` (centres undefined), in experiment [1], the cell count worked out at 254 cells. In addition, the activation in experiment [2] was -0.4% (inactive).

Take `Cc1nc(Cl)sc1C(=O)Nc1cc(F)cc(F)c1`: the cell count in experiment [1] is 356 cells. Moreover, the activation in experiment [2] is -0.2% (inactive).

Regarding `O=C(N/N=C\c1cccnc1)c1ccc(Cl)cc1Cl`, the cell count in experiment [1] came to 331 cells. Besides, the activation in experiment [2] is 0.3% (inactive).

With `CC(NC(=O)Cn1nc(C(F)(F)F)c2c1CCC2)c1ccccc1` (centres undefined), the cell count in experiment [1] was found to be 371 cells. Further, in experiment [2], the activation is -0.2% (inactive).

In the case of `CCCOCC(O)COc1ccccc1C(=O)N1CCOCC1` (centres undefined), in experiment [1], the cell count was found to be 317 cells. Besides, the activation in experiment [2] was -0.2% (inactive).

`CCOc1ccc2nc(SCC(=O)N3c4ccccc4Sc4ccccc43)sc2c1`: the cell count in experiment [1] amounted to 319 cells. In addition, in experiment [2], the activation is 16.7% (inactive).

Regarding `N#Cc1c2n(c(=S)n(-c3ccc(F)cc3)c1=O)CCCCC2`, the cell count in experiment [1] stood at 250 cells. The activation in experiment [2] was -0.3% (inactive).

For the compound `CC(C)(C)C1=CC(=Nc2ccccc2N)C=C(C(C)(C)C)C1=O`, the cell count in experiment [1] stood at 328 cells. Also, the activation in experiment [2] is -0.1% (inactive).

Take `c1ccc(-c2cnn3nnnc3n2)cc1`: in experiment [1], the cell count came out at 327 cells. The activation in experiment [2] was 0.2% (inactive).

`CCOC(=O)CS(=O)(=O)c1nc(-c2ccccc2)cc(C(F)(F)F)n1` came in with a cell count in experiment [1] of 302 cells. In addition, the activation in experiment [2] was 49.8% (active).

Turning to `COc1ccc2nc(C)cc(SCC(=O)N/N=C/c3ccco3)c2c1`, the cell count in experiment [1] amounted to 330 cells. Further, in experiment [2], the activation is 0.2% (inactive).

The compound `S=C(NCCc1ccccc1)N1CCN(C2CCCCC2)CC1` gave a cell count in experiment [1] of 462 cells. For the same compound, in experiment [2], the activation was -0.1% (inactive).

`COc1ccc(N2CCN(C(=O)c3cc(=O)c4ccc(C)cc4o3)CC2)cc1` registered a cell count in experiment [1] of 331 cells. Besides, in experiment [2], the activation is -0.2% (inactive).

Consider `CC(=O)Nc1nc(SCC(=O)Nc2nnc(C)s2)[nH]c(=O)c1NC(=O)c1cccs1`, for which the cell count in experiment [1] stood at 243 cells. The activation in experiment [2] is 0.7% (inactive).

Regarding `O=C(NCCN1CCN(C(=O)c2ccc(F)cc2)CC1)c1ccc(F)cc1`, in experiment [1], the cell count is 452 cells. Also, in experiment [2], the activation was 0.2% (inactive).

The compound `CC(=O)Nc1cccc(/C(C)=N/NC(=O)c2cccs2)c1` displayed a cell count in experiment [1] of 330 cells. Further, the activation in experiment [2] was -0.4% (inactive).

Compound `CCCCSc1nnc2n(CCc3ccccc3)c(=O)c3c4c(sc3n12)COC(C)(C)C4` showed a cell count in experiment [1] of 332 cells. In addition, the activation in experiment [2] is 58% (active).
